Measured values from PubChem BioAssay AID720707 (National Center for Advancing Translational Sciences (NCATS), 2013).
Among all 360,000 compounds or so, about 270 (0.075%) were called active. A call without a number means that no potency is given here. Calls follow the shape of the dose curve; as a rule, active = well fitted activation curve with a large enough effect; inconclusive = small, poorly fitted or top-dose-only effect; inactive = no such curve, though single readings can be large or run the other way. For the sample, actives were picked, then their nearest neighbours and some compounds at random.

Target: Rap guanine nucleotide exchange factor 3 (Homo sapiens) (UniProt O95398)
Sequence (O95398 whole entry, looked up): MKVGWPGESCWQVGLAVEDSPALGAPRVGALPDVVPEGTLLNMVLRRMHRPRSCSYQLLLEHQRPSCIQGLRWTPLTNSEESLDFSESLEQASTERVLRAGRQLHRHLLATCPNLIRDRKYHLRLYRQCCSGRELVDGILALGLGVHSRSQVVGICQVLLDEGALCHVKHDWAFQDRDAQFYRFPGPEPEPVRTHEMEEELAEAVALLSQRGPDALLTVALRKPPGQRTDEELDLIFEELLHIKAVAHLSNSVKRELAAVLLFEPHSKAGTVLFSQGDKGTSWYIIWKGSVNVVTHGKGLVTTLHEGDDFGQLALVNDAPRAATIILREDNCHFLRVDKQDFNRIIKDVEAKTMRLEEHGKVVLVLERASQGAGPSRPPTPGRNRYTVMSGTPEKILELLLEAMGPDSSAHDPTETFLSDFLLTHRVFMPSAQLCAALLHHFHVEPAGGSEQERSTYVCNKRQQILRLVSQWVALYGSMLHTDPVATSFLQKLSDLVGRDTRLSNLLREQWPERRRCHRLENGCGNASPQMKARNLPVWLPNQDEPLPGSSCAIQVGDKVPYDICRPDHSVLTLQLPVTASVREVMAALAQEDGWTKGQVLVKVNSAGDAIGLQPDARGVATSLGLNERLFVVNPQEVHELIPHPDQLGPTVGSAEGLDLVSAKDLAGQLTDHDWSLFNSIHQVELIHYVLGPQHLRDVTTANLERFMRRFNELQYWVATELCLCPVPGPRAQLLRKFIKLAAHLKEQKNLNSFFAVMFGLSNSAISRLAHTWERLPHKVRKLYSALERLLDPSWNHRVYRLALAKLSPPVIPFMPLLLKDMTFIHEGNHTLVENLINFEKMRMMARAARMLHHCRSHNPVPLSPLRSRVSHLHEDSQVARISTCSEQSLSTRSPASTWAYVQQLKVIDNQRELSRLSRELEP
Test: qHTS for Agonist of cAMP-regulated guanine nucleotide exchange factor 3 (EPAC1): primary screen; also: nearly all actives have a fitted effect of over 60% in size
Settings: biochemical assay; series mostly up to 154 µM
Text: In multi-cellular eukaryotic organisms, the effects of cAMP are transduced by two ubiquitously-expressed intracellular cAMP receptors, the classic protein kinase A/cAMP-dependent protein kinase (PKA/cAPK) and the more recently discovered exchange protein directly activated by cAMP/cAMP-regulated guanine nucleotide exchange factor (EPAC/cAMP-GEF). Both PKA and EPAC are ubiquitously expressed in all tissues, and an increase in intracellular cAMP levels will lead to the activation of both PKA and EPAC. Therefore, careful dissections of the individual role and relative contribution of EPAC and PKA within the overall cAMP signaling in various model systems are critical for further elucidating the mechanism of cAMP signaling. To date no EPAC-specific antagonists and agonist, as well as isoform-specific agonists have been reported, and developing EPAC-specific pharmacological probes to determine the physiological functions that EPAC play in the overall cAMP-mediated signaling remains a major challenge within the research field. Furthermore, identified regulators of EPAC may lead to new mechanism-based therapeutic strategies specifically targeting the EPAC / cAMP-signaling components as EPAC has been implicated to play important roles in major human pathological conditions such as diabetes, heart disease, and cancer.
This qHTS will be used to screen the Molecular Libraries Small Molecule Repository (MLSMR) as a concentration-titration series using the NCGC unique quantitative screening (qHTS) platform to find activators for EPAC1. In addition, this assay will also be used as a counterscreen for the EPAC2 qHTS. This fluorescent based assay is developed and validated for EPAC1 that measures exchange using EPAC effector Rap1 complex with BODIPY-GDP, a GDP analog with a tethered fluorophores. Activators are identified by monitoring the change in fluorescence signal as the exchanged free BODIPY-GDP has a reduced fluorescence compared to Rap1-bound BODIPY-GDP. Increase in signal (activation) is the desired outcome for the EPAC1 agonist while no activity in this assay is desired for the EPAC2 agonist counterscreen.
[1] de Rooij, J., Zwartkruis, F. J., Verheijen, M. H., Cool, R. H., Nijman, S. M., Wittinghofer, A., and Bos, J.L. (1998) Nature 396, 474-477
NIH Chemical Genomics Center [NCGC]
NIH Molecular Libraries Probe Centers Network [MLPCN]
Assay Submitter (PI): Xiaodong Cheng, The University of Texas Medical Branch
Briefly, three uL of reagents (100 nM EPAC1, 250 nM RAP1B-BODIPY-GDP, 50 uM GDP) were dispensed into a 1536-well Greiner black solid-bottom medium binding assay plate. Controls and test compounds (23 nL) were transferred to the plate via a Kalypsys pin tool equipped with a 1536-pin array. The plates were centrifuged at 1,000 rpm for 15 seconds followed by 5 minute incubation at room temperature. The assay plates were read at 5 minute intervals for 30 minutes in the ViewLux plate reader using 480nm excitation and 540nm emission filters. The results were normalized to the agonist positive control of 6.5 mM cAMP.
Potency is read from the fitted curve at half-maximal effect.

| Compound | Potency |
| --- | --- |
| COc1ccc([N+](=O)[O-])cc1NC(=O)C(C)OC(=O)C1c2ccccc2Oc2ccccc21 (stereo not drawn) | inactive |
| NS(=O)(=O)c1ccc(N=Cc2ccc(Br)s2)cc1 | inactive |
| CN1CCN(C2=NCCO2)CC1 | inactive |
| Cc1ccc2c(CSc3nncs3)cc(=O)oc2c1 | inactive |
| Cc1ccc(CCNC(=O)C2CCN(S(=O)(=O)N3CCCC3)CC2)cc1 | inactive |
| COc1ccccc1N1CCN(S(=O)(=O)CCNC(=O)c2ccc(OC(C)C)cc2)CC1 | inactive |
| CCOc1ccc(S(=O)(=O)N/N=C(\C)c2ccc(Cl)c(Cl)c2Cl)cc1 | inactive |
| O=C(O)CSCNC(=O)CC12CC3CC(CC(C3)C1)C2 | inactive |
| Cc1ccc(NC(=O)CN(C)C(=O)COC(=O)c2nccnc2N)cc1 | inactive |
| CCOC(=O)c1ccccc1NC(=O)COC(=O)C(Cc1c[nH]c2ccccc12)NC(C)=O (stereo not drawn) | 112 µM (active) |
| COc1cc(Cl)c(C)cc1NC(=O)CSc1nnc(CN2CCCC2)o1 | inactive |
| CC(C)Cc1ccc(S(=O)(=O)N2CCN(C(=O)c3ccco3)CC2)cc1 | inactive |
| C/C=C/c1ccc(OCC(=O)NNC(=O)CN(C)S(=O)(=O)c2ccc(C)cc2)c(OC)c1 | inactive |
| Cc1ccc(C)c(S(=O)(=O)N2CCCOC2CNC(=O)C(=O)NC2CCCCC2)c1 (stereo not drawn) | inactive |
| CC(=O)c1ccc(N2CCN(S(=O)(=O)c3c(C)[nH]c(=O)[nH]c3=O)CC2)cc1 | inactive |
| CCn1cc(CN2CCN(CC(C)(C)C)C(CCO)C2)c2ccccc21 (stereo not drawn) | inactive |
| NC(=O)C1CCN(C(=O)c2ccc(-c3ccccc3)cc2)CC1 | inactive |
| O=S(=O)(c1ccccc1)c1nc(Cc2ccccc2)oc1N1CCOCC1 | inactive |
| Cc1cc(NS(=O)(=O)c2ccc(NC(=O)C(C)Oc3cccc(C)c3C)cc2)nc(C)n1 (stereo not drawn) | inactive |
| CO/N=C/c1cn(-c2ccc(Cl)cc2)nn1 | inactive |
| COCCn1c(SCC(=O)N2CCCCCC2)nc2c(c1=O)SCC2 | inactive |
| COc1cc(OC)cc(C(=O)NCC(=O)N2CCCCCCC2)c1 | inactive |
| CC(C)COC(=O)c1ccc(NC(=O)C2C3C=CC(C3)C2C(=O)O)cc1 (stereo not drawn) | inactive |
| COc1ccc(-c2cc(NC=O)c3ncc(-c4ccccc4)n3c2)cc1OC | inactive |
| CCOC(=O)c1cnn2c(SC)ncnc12 | inactive |
| CC(=O)Nc1ccc(S(=O)(=O)N2CCN(C(=O)c3ccccc3F)CC2)cc1 | inactive |

| Compound | Potency |
| --- | --- |
| COC(=O)c1cc(NC(=O)CN2CCC(C(N)=O)(N3CCCCC3)CC2)cc(C(=O)OC)c1 | inactive |
| C[n+]1ccc(/C=C/c2c[nH]c3ccccc23)cc1 | 100 µM (active) |
| CCc1cccc(CC)c1N1C(=O)CC(Sc2ccccc2N)C1=O (stereo not drawn) | inactive |
| COc1ccc(N2CCN(C(=O)CN3C(=O)COc4ccccc43)CC2)cc1 | inactive |
| CC(C)(C)c1ccc(SCCc2ccncc2)cc1 | inactive |
| CCOC(=O)C1CCCN(C(=O)c2sc3nc(C)nc(N4CCOCC4)c3c2C)C1 (stereo not drawn) | inactive |
| CSc1nnc2c(n1)OC(c1ccsc1)N(C(C)=O)c1ccccc1-2 (stereo not drawn) | inactive |
| COc1ccc(NC(=O)NCCN2CCN(c3ccc(C)cc3)CC2)c(Cl)c1 | inactive |
| COc1cncc(-c2cnc3sc(NCCc4ccccn4)nn23)c1 | inactive |
| O=C(O)c1cccnc1NC1CCCC1 | inactive |
| O=C1CCC(C(=O)N2CCN(c3ccccc3Cl)CC2)CN1CC1CCCCC1 (stereo not drawn) | inactive |
| COc1cccc(N2CC(NC(=O)c3ccc4ccccc4c3)CC2=O)c1 (stereo not drawn) | inactive |
| O=C1CCC(=O)N1CCOP1(=O)COc2ccccc2OC1 | inactive |
| Cc1ccccc1NC(=O)C1CCCN(C(=O)NCc2ccccc2)C1 (stereo not drawn) | inactive |
| CCCC(=O)OCC(=O)Nc1cc(Cl)ccc1[N+](=O)[O-] | inactive |
| COc1ccc(C2NCCCC2c2ccccc2)cc1 (stereo not drawn) | inactive |
| COc1ccc(C(=O)COC(=O)Cn2cnc3c2c(=O)n(C)c(=O)n3C)c(OC)c1 | inactive |
| CCC(C)NC(=O)Cn1nc(C(F)(F)F)c2c1CCC2 (stereo not drawn) | inactive |
| CC(=O)Nc1ccc(S(=O)(=O)N(C)CC(=O)NCCC2=CCCCC2)cc1 | inactive |
| CCOc1ccc(CC(=O)Nc2ccc(S(=O)(=O)Nc3cc(C)on3)cc2)cc1OCC | inactive |
| Cc1cc(C)n2nc(C(=O)N(C)C(c3ccccc3)c3ccccc3)nc2n1 | inactive |
| CC(C)N1CCC(=NNc2ccc([N+](=O)[O-])cc2S(=O)(=O)N2CCOCC2)CC1 | inactive |
| Cc1cc(C)cc(NC(=O)C(c2ccccc2)N2CCN(CC(=O)N3CCCC3)CC2)c1 (stereo not drawn) | inactive |
| COc1cc(C(=O)NCC(c2ccco2)N2CCCC2)ccc1OCc1ccccc1 (stereo not drawn) | inactive |
| O=C(NCCC1CCCCN1S(=O)(=O)c1ccc(Cl)cc1)C(=O)NCc1ccco1 (stereo not drawn) | 50.1 µM (active) |
| Cc1n[nH]c(=O)c2c1nnn2Cc1ccc(F)cc1 | inactive |

| Compound | Potency |
| --- | --- |
| CCc1c(C)sc(NC(=O)OC)c1C(=O)N1CCOCC1 | inactive |
| COC(=O)c1c(C)cc(O)c(C)c1O | inactive |
| CS(=O)(=O)N1CCc2cc(C(=O)Nc3ccccc3Br)ccc21 | inactive |
| CN1CCN(Cc2nc3c(c(=O)n(C)c(=O)n3C)n2Cc2cccc3ccccc23)CC1 | inactive |
| Cc1cc([N+](=O)[O-])nn1CC(=O)Nc1ccc(Cc2ccncc2)cc1 | inactive |
| CC(=O)c1c(C)[nH]c(C(=O)OCC(=O)Nc2sc3c(c2C#N)CCCC3)c1C | inactive |
| COc1ccc(-n2c(SCC(=O)Nc3ccc4c(c3)OCO4)nnc2C(C)N2CCCCC2)cc1 (stereo not drawn) | inactive |
| Cc1cc(NC(=O)CN2C(=O)NC(C)(CCc3ccccc3)C2=O)no1 (stereo not drawn) | inactive |
| CC(NC(=O)CCC(=O)N1CCN(S(=O)(=O)c2ccc(Cl)cc2)CC1)c1ccccc1 (stereo not drawn) | inactive |
| O=C(O)Cc1csc(NC(=O)CSc2nnnn2-c2ccc(O)cc2)n1 | inactive |
| Cc1ccc2c(c1)N(CC(=O)N1CCC(O)CC1)C(=O)CO2 | inactive |
| Cc1cc2nc3c(=O)n(Cc4ccccc4)c(=O)[nH]c3nc2cc1N | 100 µM (active) |
| CC(=O)NC(C)(C)C1CC=C(C)/C(=N\O)C1 (stereo not drawn) | inactive |
| C[C@H]1CN([C@@H](C)CO)C(=O)CCCn2cc(nn2)CO[C@@H]1CN(C)S(=O)(=O)c1cccc(C#N)c1 | inactive |
| O=C(c1ccccc1)N1CCC(CC2CC(c3ccc(Cl)cc3)=NO2)(C(=O)NCC2CCCCC2)CC1 (stereo not drawn) | inactive |
| Cc1ccc(S(=O)(=O)N(C)C)cc1NC(=O)C1Cc2ccccc2CN1C(=O)c1ccco1 (stereo not drawn) | inactive |
| O=S1(=O)N=C(N(CCO)/N=C/c2ccccc2F)c2ccccc21 | inactive |
| CC(=O)N1c2ccc(S(=O)(=O)N3CCCC(C(=O)NCc4ccc(Cl)cc4)C3)cc2CC1C (stereo not drawn) | inactive |
| CCCCC(=O)N(c1ccc(OC)cc1)C1C=CS(=O)(=O)C1 (stereo not drawn) | inactive |
| C=CCN1CCN(c2ccncc2S(=O)(=O)N2CCN(C)CC2)CC1 | inactive |
| O=C(C1=C(O)C(=O)N(CCOCCO)C1c1ccccn1)c1cccs1 (stereo not drawn) | inactive |
| Cc1ccccc1Cn1c2ccccc2c2cnn(CC(=O)NCc3ccco3)c(=O)c21 | inactive |
| CCC1CCCCN1C(=S)Nc1ccc(S(=O)(=O)Nc2ncccn2)cc1 (stereo not drawn) | inactive |
| CC(=O)c1cccc(NC(=O)N2CCCC2C(=O)NCCC(C)C)c1 (stereo not drawn) | inactive |
| Cc1cccc(CC(=O)N2CCN=C2SCc2ccc([N+](=O)[O-])cc2)c1 | inactive |
| COC(=O)c1ccccc1NC(=O)CSc1nc2c(c(=O)[nH]1)CCC2 | inactive |

| Compound | Potency |
| --- | --- |
| Cc1ccc(C(C)C)c(OCc2nnc(SCC(=O)Nc3nccs3)n2C)c1 | inactive |
| Cc1cccc(-c2nc(CS(=O)CC(=O)NC(C)CCc3ccccc3)c(C)o2)c1 (stereo not drawn) | inactive |
| CN1C(=O)c2cccc3c(N)ccc(c23)C1=O | 126 µM (active) |
| O=C(C[C@H]1CC[C@H]2[C@@H](COC[C@H](O)CN2C(=O)c2ccccn2)O1)N1CCN(c2ccccc2)CC1 | inactive |
| CCNC(=O)c1cnn(-c2ccccc2)c1-c1ccccc1 | inactive |
| NS(=O)(=O)c1cc(C(=O)OCC(=O)NNC(=O)c2ccccc2)ccc1Cl | inactive |
| CCOC(=O)N1CCC(N(CCOC)C(=O)Nc2ccc(C)c(C)c2)CC1 | inactive |
| COc1ccc(C)cc1NC(=O)CN1c2cccc3cccc(c23)S1(=O)=O | inactive |
| COc1ccc(OC)c(NC(=O)c2cc(-c3cc(F)ccc3OCC3CCCO3)n[nH]2)c1 (stereo not drawn) | inactive |
| CCCc1ccc(OCC(O)CN2CCN(CCO)CC2)cc1 (stereo not drawn) | inactive |
| CN(CC(O)COc1ccc(S(=O)(=O)N2CCOCC2)cc1Cl)C1CCCCC1 (stereo not drawn) | inactive |
| O=C(c1ccc(CS(=O)Cc2ccccc2Cl)o1)N1CCN(c2ccccc2)CC1 (stereo not drawn) | inactive |
| O=C1CC2(CC(c3ccc(Cl)cc3)=NO2)C(=O)N1c1ccccc1 (stereo not drawn) | inactive |
| Cc1cccc(CCNS(=O)(=O)c2ccc(S(=O)(=O)NC3CCCC3)cc2)c1 | inactive |
| O=C(O)CCCCCCCCCC[n+]1ccccc1 | inactive |
| COC(=O)C(C(=O)Nc1cccc(C)n1)C1CCCCCC1 (stereo not drawn) | inactive |
| O=C1c2cccnc2C(Nc2ccc(S(=O)(=O)N3CCCCCC3)cc2)N1Cc1ccccc1 (stereo not drawn) | inactive |
| Cc1ccc(NC(=O)CCC(=O)N2CCC(c3ccccc3)=N2)cc1S(=O)(=O)N1CCCCC1 | inactive |
| COC(=O)[C@@]1(C)[C@H]2C(=O)N(Cc3ccccc3)C(=O)[C@H]2[C@H]2CN=C(SCC3CC3)N21 | inactive |
| O=C1CCCN2N=C(SCC(=O)Nc3ccc(Br)cc3)SC2=N1 | inactive |
| CCOC(=O)C1CCN(Cc2ccc(-c3ccccc3)cc2)CC1 | inactive |
| CCN1C(=NCc2ccc(OC)cc2)N[C@@H](CCc2ccccc2)[C@H](C(=O)NCc2ccc(OC)cc2)[C@H]1C | inactive |
| Cc1ccsc1-c1nc(CSCC(=O)NCCN2CCCC2)c(C)o1 | inactive |
| CN(CC(=O)Nc1ccccc1[N+](=O)[O-])Cc1ccc(Br)cc1 | inactive |
| CCOc1ccc(NC(=O)C2CCN(C(=O)N3CCOc4ccccc43)CC2)cc1 | inactive |
